Experimental data published in PMC11062922 (Nature Chemical Biology, 2023).
Like-named read-outs stand apart in the source and are kept apart here.

What was measured:
AAK1 = system: AAK1; design: species or system human, MV4-11 + K-562 + COLO205 + SK-N-BE2 + OVCAR-8; conditions: read-out: apparent Kd, n = 1
CLK1 = system: CLK1; design: species or system human, MV4-11 + K-562 + COLO205 + SK-N-BE2 + OVCAR-8; conditions: read-out: apparent Kd, compound concentrations: 100 nM and 1000 nM (sheet 'Samples'), n = 1
CLK4 = system: CLK4; design: species or system human, MV4-11 + K-562 + COLO205 + SK-N-BE2 + OVCAR-8; conditions: read-out: apparent Kd, compound concentrations: 100 nM and 1000 nM (sheet 'Samples'), n = 1
CSNK2A1;CSNK2A3 = system: CSNK2A1;CSNK2A3; design: species or system human, MV4-11 + K-562 + COLO205 + SK-N-BE2 + OVCAR-8; conditions: read-out: apparent Kd, compound concentrations: 100 nM and 1000 nM (sheet 'Samples'), n = 1
CSNK2A2 = system: CSNK2A2; design: species or system human, MV4-11 + K-562 + COLO205 + SK-N-BE2 + OVCAR-8; conditions: read-out: apparent Kd, compound concentrations: 100 nM and 1000 nM (sheet 'Samples'), n = 1
Q6ZSR9 = Q6ZSR9 (human, UniProt Q6ZSR9); design: species or system MV4-11 + K-562 + COLO205 + SK-N-BE2 + OVCAR-8; conditions: read-out: apparent Kd, compound concentrations: 100 nM and 1000 nM (sheet 'Samples'), n = 1
Sequence of Q6ZSR9 (Q6ZSR9 whole entry, looked up): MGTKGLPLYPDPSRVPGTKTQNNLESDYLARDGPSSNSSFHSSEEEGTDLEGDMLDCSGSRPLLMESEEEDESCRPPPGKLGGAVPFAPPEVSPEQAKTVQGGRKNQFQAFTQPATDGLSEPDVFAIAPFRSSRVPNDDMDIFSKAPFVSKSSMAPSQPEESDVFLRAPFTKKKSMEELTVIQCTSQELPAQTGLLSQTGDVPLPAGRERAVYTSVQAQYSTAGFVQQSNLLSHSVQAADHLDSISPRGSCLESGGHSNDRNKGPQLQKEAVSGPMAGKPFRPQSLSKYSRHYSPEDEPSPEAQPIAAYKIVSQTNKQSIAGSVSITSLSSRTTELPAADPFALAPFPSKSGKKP

ABL1 = system: ABL1; design: species or system human, MV4-11 + K-562 + COLO205 + SK-N-BE2 + OVCAR-8; conditions: read-out: apparent Kd, n = 1
ABL2 = system: ABL2; design: species or system human, MV4-11 + K-562 + COLO205 + SK-N-BE2 + OVCAR-8; conditions: read-out: apparent Kd, n = 1
BCR = system: BCR; design: species or system human, MV4-11 + K-562 + COLO205 + SK-N-BE2 + OVCAR-8; conditions: read-out: apparent Kd, n = 1
FYN = system: FYN; design: species or system human, MV4-11 + K-562 + COLO205 + SK-N-BE2 + OVCAR-8; conditions: read-out: apparent Kd, n = 1
GAK = system: GAK; design: species or system human, MV4-11 + K-562 + COLO205 + SK-N-BE2 + OVCAR-8; conditions: read-out: apparent Kd, n = 1
HCK = system: HCK; design: species or system human, MV4-11 + K-562 + COLO205 + SK-N-BE2 + OVCAR-8; conditions: read-out: apparent Kd, n = 1
LCK = system: LCK; design: species or system human, MV4-11 + K-562 + COLO205 + SK-N-BE2 + OVCAR-8; conditions: read-out: apparent Kd, n = 1
PTK6 = system: PTK6; design: species or system human, MV4-11 + K-562 + COLO205 + SK-N-BE2 + OVCAR-8; conditions: read-out: apparent Kd, n = 1
RET = system: RET; design: species or system human, MV4-11 + K-562 + COLO205 + SK-N-BE2 + OVCAR-8; conditions: read-out: apparent Kd, n = 1
RIPK2 = system: RIPK2; design: species or system human, MV4-11 + K-562 + COLO205 + SK-N-BE2 + OVCAR-8; conditions: read-out: apparent Kd, n = 1
RIPK3 = system: RIPK3; design: species or system human, MV4-11 + K-562 + COLO205 + SK-N-BE2 + OVCAR-8; conditions: read-out: apparent Kd, n = 1
TNK1 = system: TNK1; design: species or system human, MV4-11 + K-562 + COLO205 + SK-N-BE2 + OVCAR-8; conditions: read-out: apparent Kd, n = 1
YES1 = system: YES1; design: species or system human, MV4-11 + K-562 + COLO205 + SK-N-BE2 + OVCAR-8; conditions: read-out: apparent Kd, n = 1
[1] = compound concentrations:100 nM and 1000 nM (sheet 'Samples')

`COc1ccccc1CCNC1=NC(=O)/C(=C/c2ccc3ncccc3c2)S1` [RO4503316-000] showed a potency estimated from few doses (AAK1; compound concentrations: 100 nM and 1000 nM (sheet 'Samples'), CATDS: 8.9875957971869994E-2) of 1540 nM, a potency estimated from few doses (CLK1; CATDS: 0.207972147405552) of 120 nM and a potency estimated from few doses (CLK4; CATDS: 0.25242389415209998) of 86.4 nM. For the same molecule, the potency estimated from few doses (CSNK2A1;CSNK2A3; CATDS: 0.132518653833052) was 327 nM, the potency estimated from few doses (CSNK2A2; CATDS: 0.17333569062509099) was 171 nM and the potency estimated from few doses (Q6ZSR9; CATDS: 9.2411068480935804E-2) was 1310 nM.

`O=C1N=C(N[C@@H](CO)c2ccccc2)S/C1=C\c1ccc2ncccc2c1` [RO4554340-000] showed a potency estimated from few doses (AAK1; compound concentrations: 100 nM and 1000 nM (sheet 'Samples'), CATDS: 0.158998542924943) of 1190 nM, a potency estimated from few doses (CLK1; CATDS: 0.44812709075051699) of 156 nM and a potency estimated from few doses (CLK4; CATDS: 0.232280366030543) of 478 nM. The potency estimated from few doses (Q6ZSR9; CATDS: 0.16133585717123999) was 1140 nM.

Molecule `COc1ccccc1CNC1=NC(=O)/C(=C/c2ccc3ncccc3c2)S1` [RO4503315-000] has a potency estimated from few doses (AAK1; compound concentrations: 100 nM and 1000 nM (sheet 'Samples'), CATDS: 7.6030940071323702E-2) of 908 nM, a potency estimated from few doses (CLK1; CATDS: 0.30628277203205201) of 30.8 nM and a potency estimated from few doses (CLK4; CATDS: 0.47450505844259699) of 14.8 nM. The potency estimated from few doses (CSNK2A1;CSNK2A3; CATDS: 0.129899516900844) was 197 nM, the potency estimated from few doses (CSNK2A2; CATDS: 0.121862828094444) was 231 nM and the potency estimated from few doses (Q6ZSR9; CATDS: 7.7270195347091397E-2) was 858 nM.

`CCN(CC)CCOc1ccc(Nc2ncc3cc(-c4c(Cl)cccc4Cl)c(=O)n(C)c3n2)cc1` [SB-601273] gave a potency estimated from few doses (ABL1; [1]) of 72.7 nM, a potency estimated from few doses (ABL2; [1]) of 8.98 nM and a potency estimated from few doses (BCR; [1]) of 5.53 nM. It also gave a potency estimated from few doses (FYN; [1]) of 130 nM, a potency estimated from few doses (GAK; [1]) of 55.4 nM and a potency estimated from few doses (HCK; [1]) of 299 nM. It also gave a potency estimated from few doses (LCK; [1]) of 39 nM, a potency estimated from few doses (PTK6; [1]) of 224 nM and a potency estimated from few doses (RET; [1]) of 167 nM. It also gave a potency estimated from few doses (RIPK2; [1]) of 19.4 nM, a potency estimated from few doses (RIPK3; [1]) of 765 nM and a potency estimated from few doses (TNK1; [1]) of 631 nM. It also gave a potency estimated from few doses (YES1; [1]) of 80.1 nM.

For `Nc1nc(-c2cccnc2)c(-c2ccnc3ccccc23)s1` [GW684083X], the potency estimated from few doses (AAK1; [1]) was 1960 nM and the potency estimated from few doses (GAK; [1]) was 1430 nM.

For `CN1C(=O)c2ccccc2N(C)c2nc(Nc3cnn(C4CCNCC4)c3)ncc21` [XMD-17-51], the potency estimated from few doses (ABL1; compound concentrations: 100 nM and 1000 nM (sheet 'Samples'), CATDS: 3.0247523924653401E-2) was 152 nM, the potency estimated from few doses (ABL2; compound concentrations: 100 nM and 1000 nM (sheet 'Samples'), CATDS: 2.0369269177780699E-2) was 429 nM and the potency estimated from few doses (BCR; compound concentrations: 100 nM and 1000 nM (sheet 'Samples'), CATDS: 6.3621758322441394E-2) was 32.4 nM. For the same molecule, the potency estimated from few doses (FYN; compound concentrations: 100 nM and 1000 nM (sheet 'Samples'), CATDS: 1.52897278360091E-2) was 1140 nM, the potency estimated from few doses (HCK; compound concentrations: 100 nM and 1000 nM (sheet 'Samples'), CATDS: 1.5765780158237999E-2) was 1000 nM and the potency estimated from few doses (LCK; compound concentrations: 100 nM and 1000 nM (sheet 'Samples'), CATDS: 2.0561496325198901E-2) was 418 nM. It also gave a potency estimated from few doses (PTK6; compound concentrations: 100 nM and 1000 nM (sheet 'Samples'), CATDS: 1.5181861275826099E-2) of 1170 nM, a potency estimated from few doses (RET; compound concentrations: 100 nM and 1000 nM (sheet 'Samples'), CATDS: 5.3896447188978902E-2) of 44.2 nM and a potency estimated from few doses (RIPK2; compound concentrations: 100 nM and 1000 nM (sheet 'Samples'), CATDS: 1.9176534260091301E-2) of 514 nM. It also gave a potency estimated from few doses (TNK1; compound concentrations: 100 nM and 1000 nM (sheet 'Samples'), CATDS: 2.1534980047370499E-2) of 366 nM and a potency estimated from few doses (YES1; compound concentrations: 100 nM and 1000 nM (sheet 'Samples'), CATDS: 2.1066601667733099E-2) of 389 nM.

`COc1ccc(CNC(=O)NC2CCN(c3ccnc(Nc4cc(OC)c(OC)c(OC)c4)n3)C2)cc1` (stereo not shown) [GSK1379748A] gave a potency estimated from few doses (AAK1; compound concentrations: 100 nM and 1000 nM (sheet 'Samples'), CATDS: 0.347671640618193) of 1680 nM and a potency estimated from few doses (Q6ZSR9; CATDS: 0.34499454920455003) of 1710 nM.

`Cc1ccc(O)cc1Nc1ccnc2cc(-c3ccccn3)ccc12.Cl` [GW440139A] showed a potency estimated from few doses (ABL1; compound concentrations: 100 nM and 1000 nM (sheet 'Samples'), CATDS: 2.9086276614824699E-2) of 609 nM, a potency estimated from few doses (ABL2; compound concentrations: 100 nM and 1000 nM (sheet 'Samples'), CATDS: 3.5730235281971501E-2) of 238 nM and a potency estimated from few doses (BCR; compound concentrations: 100 nM and 1000 nM (sheet 'Samples'), CATDS: 6.7644332106689603E-2) of 40.7 nM. It also gave a potency estimated from few doses (GAK; compound concentrations: 100 nM and 1000 nM (sheet 'Samples'), CATDS: 4.3663241287780298E-2) of 121 nM, a potency estimated from few doses (RET; compound concentrations: 100 nM and 1000 nM (sheet 'Samples'), CATDS: 4.9371716156535399E-2) of 85.8 nM and a potency estimated from few doses (RIPK2; compound concentrations: 100 nM and 1000 nM (sheet 'Samples'), CATDS: 3.9139887822916601E-2) of 171 nM. The potency estimated from few doses (RIPK3; compound concentrations: 100 nM and 1000 nM (sheet 'Samples'), CATDS: 4.4642127518175201E-2) was 114 nM.

`Cl.Oc1cccc(Nc2ccnc3cc(-c4ccncc4)ccc23)c1` [GW494601A] showed a potency estimated from few doses (ABL1; compound concentrations: 100 nM and 1000 nM (sheet 'Samples'), CATDS: 3.6017646503182399E-2) of 127 nM, a potency estimated from few doses (ABL2; compound concentrations: 100 nM and 1000 nM (sheet 'Samples'), CATDS: 5.7742248446513503E-2) of 32.5 nM and a potency estimated from few doses (BCR; compound concentrations: 100 nM and 1000 nM (sheet 'Samples'), CATDS: 9.7304657047822804E-2) of 10.5 nM. It also gave a potency estimated from few doses (FYN; compound concentrations: 100 nM and 1000 nM (sheet 'Samples'), CATDS: 2.0819366263931199E-2) of 1150 nM, a potency estimated from few doses (GAK; compound concentrations: 100 nM and 1000 nM (sheet 'Samples'), CATDS: 8.36996948680125E-2) of 14.1 nM and a potency estimated from few doses (HCK; compound concentrations: 100 nM and 1000 nM (sheet 'Samples'), CATDS: 2.0776424104180801E-2) of 1170 nM. It also gave a potency estimated from few doses (PTK6; compound concentrations: 100 nM and 1000 nM (sheet 'Samples'), CATDS: 1.98277031575195E-2) of 1530 nM, a potency estimated from few doses (RET; compound concentrations: 100 nM and 1000 nM (sheet 'Samples'), CATDS: 7.2637191041935695E-2) of 19 nM and a potency estimated from few doses (RIPK2; compound concentrations: 100 nM and 1000 nM (sheet 'Samples'), CATDS: 0.103970438166355) of 9.31 nM. The potency estimated from few doses (RIPK3; compound concentrations: 100 nM and 1000 nM (sheet 'Samples'), CATDS: 6.8751849319998101E-2) was 21.5 nM.
